Measured values as given in PubChem BioAssay (Tox21).
Records with an inconclusive call do not appear. Active and inactive are the calls of the source. Unless noted, calls follow the shape of the dose curve; as a rule, active = well fitted curve in the direction sought with a large enough effect in the repeat runs; inconclusive = weak or mixed curves; inactive = no such curve, though single readings can be large; an effect the other way counts as inactive or inconclusive.

Assays:
[1] = qHTS assay to identify small molecule antagonists of the thyroid receptor (TR) signaling pathway - cell viability counter screen (AID 743064); settings: GH3.TRE-Luc viability, CellTiter-Fluor, 24 h; series mostly up to 70.3 µM; also: nearly all actives have a fitted effect of over 50% in size; also: potency is read from the fitted curve at half-maximal effect
In short: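 Fluorescence from CellTiter-Fluor, added after 23.5 h exposure at 37 °C, reported viability of GH3.TRE-Luc cells co-treated with compound and 1 nM T3. Measured in the same wells as the luciferase TR readout.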

[2] = test system: thyroid hormone receptor (rat, GH3 cells); assay: qHTS assay to identify small molecule agonists of the thyroid receptor (TR) signaling pathway (AID 743066; calls by dose curve); settings: GH3.TRE-Luc cells, TR agonist luciferase, 24 h; series mostly up to 83.9 µM
[3] = target: Estrogen receptor (Homo sapiens) (UniProt P03372); assay: qHTS assay to identify small molecule antagonists of the estrogen receptor alpha (ER-alpha) signaling pathway (AID 743069; active = well fitted curve in the direction sought with a large enough effect in the signal ratio in the repeat runs, not every such curve was filed as active; the % refers to the signal ratio); settings: HEK293 ER-alpha-UAS-bla, beta-lactamase ratio, antagonist mode; series mostly up to 69.4 µM
Sequence of Estrogen receptor (Homo sapiens) (P03372 whole entry, looked up): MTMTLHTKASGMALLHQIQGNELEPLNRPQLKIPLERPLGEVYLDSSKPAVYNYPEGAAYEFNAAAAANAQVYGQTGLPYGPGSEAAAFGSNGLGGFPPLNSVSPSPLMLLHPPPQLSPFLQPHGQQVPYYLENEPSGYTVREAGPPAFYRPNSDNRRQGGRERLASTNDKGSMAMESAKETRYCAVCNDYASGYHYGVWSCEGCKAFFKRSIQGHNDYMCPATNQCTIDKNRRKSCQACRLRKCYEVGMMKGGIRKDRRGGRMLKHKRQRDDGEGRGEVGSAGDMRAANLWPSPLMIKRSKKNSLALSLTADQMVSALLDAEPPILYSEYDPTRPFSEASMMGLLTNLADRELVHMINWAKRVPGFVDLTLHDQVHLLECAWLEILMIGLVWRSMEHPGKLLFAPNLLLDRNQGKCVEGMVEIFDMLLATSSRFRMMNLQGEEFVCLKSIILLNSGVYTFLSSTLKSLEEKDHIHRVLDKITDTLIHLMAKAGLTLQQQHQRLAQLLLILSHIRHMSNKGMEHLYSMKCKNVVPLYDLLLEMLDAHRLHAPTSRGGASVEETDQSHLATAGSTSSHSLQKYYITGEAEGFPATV
In short: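 Reporter cells (ER-alpha-bla, HEK293 background) are conditioned overnight in stripped-serum medium (2% charcoal-stripped FBS). Compound and 17beta-estradiol exposure runs 18 hr at 37C, 5% CO2.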

[4] = qHTS assay to identify small molecule antagonists of the estrogen receptor alpha (ER-alpha) signaling pathway - cell viability counter screen (AID 743074; calls by dose curve;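 also: HEK293 cells carrying ER-alpha-UAS-bla reporter stimulated with 17beta-estradiol; nearly all actives have a fitted effect of over 45% in size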; also: potency is read from the fitted curve at half-maximal effect); settings: ERalpha-bla HEK293 viability, CellTiter-Glo luminescence, 18 h; series mostly up to 69.4 µM
[5] = target: Estrogen receptor (Homo sapiens) (UniProt P03372); assay: qHTS assay to identify small molecule agonists of the estrogen receptor alpha (ER-alpha) signaling pathway (AID 743075; calls by dose curve;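 also: HEK293 GripTite cells with ER-alpha and UAS-driven beta-lactamase reporter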); settings: HEK293 ER-alpha-UAS-bla, beta-lactamase FRET ratio, 18 h; series mostly up to 70.1 µM
[6] = target: Estrogen receptor (Homo sapiens) (UniProt P03372); assay: qHTS assay to identify small molecule agonists of the estrogen receptor alpha (ER-alpha) signaling pathway using the BG1 cell line (AID 743079); settings: BG1Luc4E2 cells, ERE-luciferase agonist, 22 h; activation: at 70.3 µM (top of the series); also: nearly all actives have a fitted effect of over 20% in size
[7] = qHTS assay to identify small molecule antagonists of the estrogen receptor alpha (ER-alpha) signaling pathway using the BG1 cell line (AID 743080; calls by dose curve;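 also: BG1 cells stimulated with 17beta-estradiol alongside compound; nearly all actives have a fitted effect of over 25% in size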; also: potency is read from the fitted curve at half-maximal effect); settings: BG1Luc4E2 ERE-luciferase antagonist mode, luminescence; series mostly up to 70.3 µM
In short: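 BG1-Luc-4E2 cells (endogenous full-length ER-alpha, stable 4×ERE-luciferase) were starved 5 days in phenol-red-free medium with 10% charcoal-stripped FBS, plated 24 h, then given compound plus 17beta-estradiol for 21.5 h at 37 C; ONE-Glo luminescence read after 30 min.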

[8] = qHTS assay to identify small molecule antagonists of the estrogen receptor alpha (ER-alpha) signaling pathway using the BG1 cell line - cell viability counter screen (AID 743081); settings: BG1Luc4E2 viability, CellTiter-Fluor, 22 h; series mostly up to 70.3 µM;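 also: compound given together with 17beta-estradiol as the ER stimulus; nearly all actives have a fitted effect of over 45% in size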; also: potency is read from the fitted curve at half-maximal effect
[9] = qHTS assay to identify small molecule antagonists of the thyroid receptor (TR) signaling pathway (AID 743065); settings: GH3.TRE-Luc, T3-stimulated luciferase inhibition, 23.5 h; series mostly up to 70.3 µM; also: nearly all actives have a fitted effect of over 55% in size; also: potency is read from the fitted curve at half-maximal effect
In short: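 GH3.TRE-Luc rat pituitary cells (two TREs driving luciferase) were dosed with compound, then stimulated with 1 nM T3 (final) for 23.5 h at 37 C. ONE-Glo luminescence was the read-out, with CellTiter-Fluor fluorescence as the cytotoxicity counter-screen.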

[10] = target: Aromatase (Homo sapiens) (UniProt P11511); assay: qHTS assay to identify aromatase inhibitors (AID 743083); settings: MCF-7 aro ERE, testosterone-driven ERE luciferase, 24 h; series mostly up to 70.3 µM; also: nearly all actives have a fitted effect of over 55% in size; also: potency is read from the fitted curve at half-maximal effect
Sequence of Aromatase (Homo sapiens) (P11511 whole entry, looked up): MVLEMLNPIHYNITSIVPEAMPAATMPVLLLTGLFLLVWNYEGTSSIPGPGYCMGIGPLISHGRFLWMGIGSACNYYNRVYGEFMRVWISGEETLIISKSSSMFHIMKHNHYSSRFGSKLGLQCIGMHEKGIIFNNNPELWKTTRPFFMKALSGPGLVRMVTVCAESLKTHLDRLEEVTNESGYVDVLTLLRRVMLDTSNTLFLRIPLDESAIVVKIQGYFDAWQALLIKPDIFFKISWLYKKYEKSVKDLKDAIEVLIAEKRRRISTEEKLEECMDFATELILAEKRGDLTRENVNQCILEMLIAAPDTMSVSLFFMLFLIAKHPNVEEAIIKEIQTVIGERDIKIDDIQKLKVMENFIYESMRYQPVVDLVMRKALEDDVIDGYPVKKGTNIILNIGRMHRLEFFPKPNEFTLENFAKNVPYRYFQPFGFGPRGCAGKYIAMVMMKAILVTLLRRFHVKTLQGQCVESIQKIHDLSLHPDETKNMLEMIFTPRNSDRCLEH

Measured: Potency

CCCCC(CC)C(=O)OCCOCCOCCOCCOC(=O)C(CC)CCCC (stereo unspecified)
not listed: [9] | [10]
inactive: all other assays above

CC(=O)Oc1ccc2c(c1)CC[C@@H]1[C@@H]2CC[C@]2(C)[C@@H](O)CC[C@@H]12
active: [1] 26.6 µM | [9] 26.6 µM
inactive: [4] | [8] | [10]

CCNC(=O)N1CCN(CCCC(c2ccc(F)cc2)c2ccc(F)cc2)CC1
active: [1] 21.1 µM | [9] 21.1 µM | [4] 16.9 µM | [8] 29.8 µM
inactive: [5]

CC1=C(/C=C/C(C)=C\C=C\C(C)=C\C(=O)O)C(C)(C)CCC1
active: [7] 243 nM
not listed: [2] | [3] | [6]
inactive: all other assays above

O=C(N/N=C/c1ccc([N+](=O)[O-])o1)c1ccc(O)cc1
inactive: [1] | [2] | [4] | [5]
active: [10] 10.1 µM

Cc1nc2ccccn2c(=O)c1CCN1CCC(C(=O)c2ccc(F)cc2)CC1
not listed: [7] | [9]
inactive: all other assays above

C=CC(=O)NCOCC(C)C
inactive: [1] | [4] | [8] | [10]

CC(C)(C)C(=O)C(Oc1ccc(Cl)cc1)n1ccnc1 (stereo unspecified)
active: [10] 11.9 µM
not listed: [1]
inactive: all other assays above

CC(C)CCCCCCOC(=O)CCCCC(=O)OCCCCCCC(C)C
not listed: [1]
inactive: all other assays above

Cc1cc(OI)c(C(C)C)cc1-c1cc(C(C)C)c(OI)cc1C
inactive: [1] | [2] | [4] | [8] | [10]

CC[C@H](NC(=O)c1cc(F)ccc1NS(=O)(=O)c1cccc2cccnc12)c1ccccc1
not listed: [3] | [7] | [9]
inactive: all other assays above

O=C(CCCN1CCC(O)(c2ccc(Br)cc2)CC1)c1ccc(F)cc1
active: [9] 10.1 µM
not listed: [1]
inactive: all other assays above
